Test [1] deals with T1, Ephrin type-B receptor 2 (Homo sapiens) (UniProt P29323).
T1 sequence (whole entry): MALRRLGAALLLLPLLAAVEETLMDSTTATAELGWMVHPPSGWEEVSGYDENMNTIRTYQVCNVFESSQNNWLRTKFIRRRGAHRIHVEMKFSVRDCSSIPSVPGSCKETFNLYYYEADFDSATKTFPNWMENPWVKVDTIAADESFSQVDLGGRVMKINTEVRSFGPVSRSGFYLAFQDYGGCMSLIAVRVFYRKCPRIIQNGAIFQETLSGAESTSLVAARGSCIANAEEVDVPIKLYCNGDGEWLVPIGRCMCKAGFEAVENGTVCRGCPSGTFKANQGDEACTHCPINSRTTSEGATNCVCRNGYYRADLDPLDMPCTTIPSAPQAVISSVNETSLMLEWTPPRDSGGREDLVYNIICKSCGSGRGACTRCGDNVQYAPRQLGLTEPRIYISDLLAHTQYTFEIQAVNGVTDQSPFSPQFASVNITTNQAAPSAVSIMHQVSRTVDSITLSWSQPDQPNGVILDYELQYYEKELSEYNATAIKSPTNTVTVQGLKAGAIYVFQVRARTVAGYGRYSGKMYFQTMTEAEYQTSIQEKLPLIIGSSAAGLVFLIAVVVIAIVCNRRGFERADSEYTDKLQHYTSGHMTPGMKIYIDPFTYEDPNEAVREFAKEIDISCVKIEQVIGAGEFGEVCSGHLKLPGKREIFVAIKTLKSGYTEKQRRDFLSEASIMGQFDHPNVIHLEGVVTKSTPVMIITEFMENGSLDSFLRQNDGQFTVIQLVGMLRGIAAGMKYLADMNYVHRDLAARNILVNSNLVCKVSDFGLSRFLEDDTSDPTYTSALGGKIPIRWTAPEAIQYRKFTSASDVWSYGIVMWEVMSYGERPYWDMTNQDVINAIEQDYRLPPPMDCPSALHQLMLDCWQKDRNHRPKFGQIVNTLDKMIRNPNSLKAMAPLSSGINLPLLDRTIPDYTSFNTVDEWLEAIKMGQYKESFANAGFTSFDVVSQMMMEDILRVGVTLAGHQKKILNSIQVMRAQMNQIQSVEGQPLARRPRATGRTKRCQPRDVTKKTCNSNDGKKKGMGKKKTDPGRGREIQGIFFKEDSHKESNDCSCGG
To be noted: at 1 µM.

Test [2] deals with T2, Ephrin type-B receptor 3 (Homo sapiens) (UniProt P54753).
T2 sequence (whole entry): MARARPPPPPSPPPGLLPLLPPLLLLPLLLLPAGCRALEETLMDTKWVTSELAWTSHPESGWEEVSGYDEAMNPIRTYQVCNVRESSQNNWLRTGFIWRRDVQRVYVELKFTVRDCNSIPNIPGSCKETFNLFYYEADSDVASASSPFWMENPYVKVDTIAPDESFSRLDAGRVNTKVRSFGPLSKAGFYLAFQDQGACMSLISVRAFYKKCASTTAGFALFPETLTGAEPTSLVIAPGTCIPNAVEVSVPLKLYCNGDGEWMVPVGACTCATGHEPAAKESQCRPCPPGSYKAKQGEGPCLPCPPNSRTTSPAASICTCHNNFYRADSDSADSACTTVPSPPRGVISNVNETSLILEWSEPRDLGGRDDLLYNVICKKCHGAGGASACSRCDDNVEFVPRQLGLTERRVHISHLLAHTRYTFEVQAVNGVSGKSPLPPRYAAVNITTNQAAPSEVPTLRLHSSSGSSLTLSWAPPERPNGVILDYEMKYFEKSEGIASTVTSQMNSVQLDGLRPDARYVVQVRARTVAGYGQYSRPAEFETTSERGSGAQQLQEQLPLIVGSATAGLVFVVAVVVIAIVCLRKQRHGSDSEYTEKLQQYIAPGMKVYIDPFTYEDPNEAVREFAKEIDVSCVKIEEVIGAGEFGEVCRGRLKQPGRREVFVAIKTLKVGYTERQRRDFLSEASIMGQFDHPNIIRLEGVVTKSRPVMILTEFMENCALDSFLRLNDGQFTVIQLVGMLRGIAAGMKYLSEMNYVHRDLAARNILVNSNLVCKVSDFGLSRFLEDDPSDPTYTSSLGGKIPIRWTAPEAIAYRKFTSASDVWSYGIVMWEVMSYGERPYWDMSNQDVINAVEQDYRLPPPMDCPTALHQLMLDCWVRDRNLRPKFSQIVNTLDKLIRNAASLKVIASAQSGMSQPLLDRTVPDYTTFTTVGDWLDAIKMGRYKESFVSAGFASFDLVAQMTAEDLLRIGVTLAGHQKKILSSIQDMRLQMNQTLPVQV
The conditions noted are these: at 0.1 µM.

Test [3] addresses T2, Ephrin type-B receptor 3 (Homo sapiens). To be noted: at 1 µM.
Test [4] concerns the target T3, Ephrin type-B receptor 4 (Homo sapiens) (UniProt P54760).
T3 sequence (whole entry): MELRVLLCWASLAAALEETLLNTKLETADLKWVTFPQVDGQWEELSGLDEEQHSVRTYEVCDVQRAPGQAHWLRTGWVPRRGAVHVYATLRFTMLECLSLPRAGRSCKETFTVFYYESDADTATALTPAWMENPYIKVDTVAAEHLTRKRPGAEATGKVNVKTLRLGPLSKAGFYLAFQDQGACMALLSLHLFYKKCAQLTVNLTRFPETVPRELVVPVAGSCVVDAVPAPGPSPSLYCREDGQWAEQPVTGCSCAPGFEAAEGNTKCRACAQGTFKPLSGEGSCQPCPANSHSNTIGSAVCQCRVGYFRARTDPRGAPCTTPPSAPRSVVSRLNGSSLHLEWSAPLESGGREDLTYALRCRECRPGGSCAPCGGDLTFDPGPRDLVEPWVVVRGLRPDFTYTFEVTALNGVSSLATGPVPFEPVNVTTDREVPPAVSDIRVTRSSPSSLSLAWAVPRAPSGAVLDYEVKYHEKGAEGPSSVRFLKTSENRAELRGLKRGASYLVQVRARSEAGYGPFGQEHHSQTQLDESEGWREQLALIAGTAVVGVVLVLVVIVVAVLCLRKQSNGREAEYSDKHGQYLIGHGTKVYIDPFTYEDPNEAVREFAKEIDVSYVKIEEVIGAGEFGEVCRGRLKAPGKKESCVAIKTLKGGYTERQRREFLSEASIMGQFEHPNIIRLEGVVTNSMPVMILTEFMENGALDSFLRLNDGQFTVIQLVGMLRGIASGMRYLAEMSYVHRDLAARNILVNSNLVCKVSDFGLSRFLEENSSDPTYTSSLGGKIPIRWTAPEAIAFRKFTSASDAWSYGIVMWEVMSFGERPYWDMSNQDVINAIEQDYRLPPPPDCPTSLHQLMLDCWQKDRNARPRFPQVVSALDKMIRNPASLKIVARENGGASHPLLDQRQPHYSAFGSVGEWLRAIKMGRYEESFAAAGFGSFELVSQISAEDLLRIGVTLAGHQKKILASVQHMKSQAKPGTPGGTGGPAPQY
The conditions noted are these: at 0.1 µM.

Test [5] concerns the target T3, Ephrin type-B receptor 4 (Homo sapiens). The conditions noted are these: at 1 µM.
Test [6] deals with Receptor tyrosine-protein kinase erbB-2 (Homo sapiens) (UniProt P04626). The conditions noted are these: at 0.1 µM.
Chain of Receptor tyrosine-protein kinase erbB-2 (Homo sapiens) (P04626 whole entry): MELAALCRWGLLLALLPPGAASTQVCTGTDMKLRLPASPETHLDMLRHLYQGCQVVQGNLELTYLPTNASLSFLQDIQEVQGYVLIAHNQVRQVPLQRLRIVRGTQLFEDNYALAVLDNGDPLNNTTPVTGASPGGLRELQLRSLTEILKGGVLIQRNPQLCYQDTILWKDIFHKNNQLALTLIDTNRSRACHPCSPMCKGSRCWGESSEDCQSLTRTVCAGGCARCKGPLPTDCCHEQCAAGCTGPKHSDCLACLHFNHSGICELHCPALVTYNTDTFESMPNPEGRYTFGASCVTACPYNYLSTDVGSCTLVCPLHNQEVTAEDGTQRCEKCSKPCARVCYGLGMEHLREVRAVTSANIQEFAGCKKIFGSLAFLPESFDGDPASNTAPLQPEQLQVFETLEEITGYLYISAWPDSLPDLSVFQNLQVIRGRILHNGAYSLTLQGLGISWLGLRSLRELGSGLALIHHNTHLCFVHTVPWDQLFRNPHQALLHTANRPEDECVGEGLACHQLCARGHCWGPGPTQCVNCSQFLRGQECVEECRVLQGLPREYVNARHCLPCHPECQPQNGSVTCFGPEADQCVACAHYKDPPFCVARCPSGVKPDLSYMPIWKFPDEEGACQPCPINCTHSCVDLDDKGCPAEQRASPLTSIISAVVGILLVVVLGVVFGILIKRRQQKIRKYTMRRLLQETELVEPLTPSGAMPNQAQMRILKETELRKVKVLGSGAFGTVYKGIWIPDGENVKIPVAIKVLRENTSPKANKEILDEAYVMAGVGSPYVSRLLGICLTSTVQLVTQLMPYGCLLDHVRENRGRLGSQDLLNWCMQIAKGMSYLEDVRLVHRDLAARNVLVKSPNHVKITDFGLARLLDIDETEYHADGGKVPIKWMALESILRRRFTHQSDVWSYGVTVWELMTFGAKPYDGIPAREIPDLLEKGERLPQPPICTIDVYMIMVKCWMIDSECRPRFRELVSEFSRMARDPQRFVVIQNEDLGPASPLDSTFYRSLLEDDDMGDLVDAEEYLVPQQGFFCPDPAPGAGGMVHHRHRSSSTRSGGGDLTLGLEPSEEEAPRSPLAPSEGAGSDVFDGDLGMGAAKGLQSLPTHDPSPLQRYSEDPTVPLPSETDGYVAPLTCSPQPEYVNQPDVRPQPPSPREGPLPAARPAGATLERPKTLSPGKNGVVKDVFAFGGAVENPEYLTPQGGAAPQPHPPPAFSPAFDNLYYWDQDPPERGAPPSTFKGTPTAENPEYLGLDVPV
The target is the same in test [7]. To be noted: at 1 µM.
The target in test [8] is Receptor tyrosine-protein kinase erbB-4 (Homo sapiens) (UniProt Q15303). The conditions noted are these: at 0.1 µM.
Chain of Receptor tyrosine-protein kinase erbB-4 (Homo sapiens) (Q15303 whole entry): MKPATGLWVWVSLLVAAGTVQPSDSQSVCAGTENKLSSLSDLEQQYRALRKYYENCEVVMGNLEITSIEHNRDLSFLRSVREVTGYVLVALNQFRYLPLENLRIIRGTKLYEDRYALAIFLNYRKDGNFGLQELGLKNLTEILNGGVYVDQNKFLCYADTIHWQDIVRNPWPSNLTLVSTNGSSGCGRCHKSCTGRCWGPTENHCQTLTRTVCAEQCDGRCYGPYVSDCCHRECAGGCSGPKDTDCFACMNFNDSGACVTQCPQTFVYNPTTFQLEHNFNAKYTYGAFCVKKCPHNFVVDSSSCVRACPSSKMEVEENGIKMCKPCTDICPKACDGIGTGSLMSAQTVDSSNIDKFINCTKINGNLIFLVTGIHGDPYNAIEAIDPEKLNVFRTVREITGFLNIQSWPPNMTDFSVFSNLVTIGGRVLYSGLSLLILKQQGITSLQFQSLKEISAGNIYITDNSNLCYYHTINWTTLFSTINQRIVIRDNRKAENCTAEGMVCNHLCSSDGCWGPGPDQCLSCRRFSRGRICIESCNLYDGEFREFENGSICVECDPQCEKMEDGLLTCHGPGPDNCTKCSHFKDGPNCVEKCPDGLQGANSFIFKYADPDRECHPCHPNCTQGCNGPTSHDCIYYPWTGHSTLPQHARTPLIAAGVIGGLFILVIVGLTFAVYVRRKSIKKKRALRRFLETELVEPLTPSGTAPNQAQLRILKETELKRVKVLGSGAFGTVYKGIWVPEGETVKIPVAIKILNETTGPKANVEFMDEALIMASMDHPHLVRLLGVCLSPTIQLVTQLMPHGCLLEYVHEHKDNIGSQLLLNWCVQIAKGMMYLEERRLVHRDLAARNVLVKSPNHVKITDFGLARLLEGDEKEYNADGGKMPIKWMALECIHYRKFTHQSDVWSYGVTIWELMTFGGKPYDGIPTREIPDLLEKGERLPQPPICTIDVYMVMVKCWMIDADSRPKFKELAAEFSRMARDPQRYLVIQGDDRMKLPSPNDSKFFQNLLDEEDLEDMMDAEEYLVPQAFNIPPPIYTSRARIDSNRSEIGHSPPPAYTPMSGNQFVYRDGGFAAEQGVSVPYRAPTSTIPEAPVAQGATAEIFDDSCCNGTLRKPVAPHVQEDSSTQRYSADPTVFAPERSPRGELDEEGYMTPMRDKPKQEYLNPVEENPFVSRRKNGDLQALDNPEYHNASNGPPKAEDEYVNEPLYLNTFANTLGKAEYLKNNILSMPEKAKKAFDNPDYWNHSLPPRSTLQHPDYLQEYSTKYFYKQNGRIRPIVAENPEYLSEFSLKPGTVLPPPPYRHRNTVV
The target is the same in test [9]. To be noted: at 1 µM.
Test [10] concerns the target Tyrosine-protein kinase Fer (Homo sapiens) (UniProt P16591). To be noted: at 0.1 µM.
The target is the same in test [11]. To be noted: at 1 µM.
The target of test [12] is Tyrosine-protein kinase Fes/Fps (Homo sapiens) (UniProt P07332). To be noted: at 0.1 µM.
Test [13] has the same target. To be noted: at 1 µM.
Test [14] addresses Fibroblast growth factor receptor 1 (Homo sapiens) (UniProt P11362). The conditions noted are these: at 0.1 µM.
The target is the same in test [15]. The conditions noted are these: at 1 µM.
The target of test [16] is Fibroblast growth factor receptor 2 (Homo sapiens) (UniProt P21802). To be noted: at 0.1 µM.
Chain of Fibroblast growth factor receptor 2 (Homo sapiens) (P21802 22-821 limits assumed): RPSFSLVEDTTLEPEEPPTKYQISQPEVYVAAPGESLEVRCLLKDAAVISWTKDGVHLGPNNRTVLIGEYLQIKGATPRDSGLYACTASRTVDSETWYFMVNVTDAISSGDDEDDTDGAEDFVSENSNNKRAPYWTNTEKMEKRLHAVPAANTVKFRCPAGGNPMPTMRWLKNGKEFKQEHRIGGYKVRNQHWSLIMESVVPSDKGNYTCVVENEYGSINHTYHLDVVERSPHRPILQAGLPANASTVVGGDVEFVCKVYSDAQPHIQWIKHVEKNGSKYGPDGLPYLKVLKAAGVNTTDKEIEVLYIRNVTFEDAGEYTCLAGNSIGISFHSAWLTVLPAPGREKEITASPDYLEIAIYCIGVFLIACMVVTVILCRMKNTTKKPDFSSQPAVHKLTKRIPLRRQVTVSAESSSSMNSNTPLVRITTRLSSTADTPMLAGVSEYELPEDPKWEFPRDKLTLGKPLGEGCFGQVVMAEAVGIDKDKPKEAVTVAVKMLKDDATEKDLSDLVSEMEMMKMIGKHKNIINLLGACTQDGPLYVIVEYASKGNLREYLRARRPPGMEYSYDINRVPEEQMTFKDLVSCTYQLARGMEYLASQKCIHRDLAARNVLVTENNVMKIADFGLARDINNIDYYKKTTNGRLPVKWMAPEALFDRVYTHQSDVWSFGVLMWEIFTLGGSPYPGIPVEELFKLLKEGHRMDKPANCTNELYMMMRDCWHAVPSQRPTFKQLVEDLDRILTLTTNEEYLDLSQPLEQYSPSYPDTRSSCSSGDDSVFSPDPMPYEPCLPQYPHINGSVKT
The target is the same in test [17]. To be noted: at 1 µM.
In test [18] the target is Fibroblast growth factor receptor 3 (Homo sapiens) (UniProt P22607). To be noted: at 0.1 µM.
Test [19] has the same target. To be noted: at 1 µM.
The target in test [20] is Fibroblast growth factor receptor 4 (Homo sapiens) (UniProt P22455). To be noted: at 0.1 µM.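 Further: values are mean percent inhibition of FGFR4.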

Chain of Tyrosine-protein kinase Fer (Homo sapiens) (P16591 whole entry, looked up): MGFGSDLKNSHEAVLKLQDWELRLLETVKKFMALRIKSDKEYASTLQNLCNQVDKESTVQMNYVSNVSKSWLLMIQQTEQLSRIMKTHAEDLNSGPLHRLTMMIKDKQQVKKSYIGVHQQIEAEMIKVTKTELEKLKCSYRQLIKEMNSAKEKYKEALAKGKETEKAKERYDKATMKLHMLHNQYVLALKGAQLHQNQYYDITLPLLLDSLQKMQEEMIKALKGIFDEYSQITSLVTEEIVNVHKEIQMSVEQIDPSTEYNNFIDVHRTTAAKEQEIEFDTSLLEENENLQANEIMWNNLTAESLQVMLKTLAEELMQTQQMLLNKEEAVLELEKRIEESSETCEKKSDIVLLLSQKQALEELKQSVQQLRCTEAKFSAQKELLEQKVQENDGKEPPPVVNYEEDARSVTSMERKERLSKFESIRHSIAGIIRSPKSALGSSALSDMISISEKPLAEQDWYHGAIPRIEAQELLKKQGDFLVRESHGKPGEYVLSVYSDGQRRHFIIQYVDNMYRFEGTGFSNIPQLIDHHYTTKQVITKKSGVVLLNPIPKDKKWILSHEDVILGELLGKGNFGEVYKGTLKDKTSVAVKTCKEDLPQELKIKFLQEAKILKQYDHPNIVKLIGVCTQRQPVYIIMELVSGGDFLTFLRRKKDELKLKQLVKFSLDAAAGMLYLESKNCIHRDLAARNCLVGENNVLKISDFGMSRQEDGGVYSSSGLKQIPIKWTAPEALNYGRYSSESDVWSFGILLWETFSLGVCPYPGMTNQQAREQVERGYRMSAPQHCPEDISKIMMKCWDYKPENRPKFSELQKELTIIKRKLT
Chain of Fibroblast growth factor receptor 1 (Homo sapiens) (P11362 22-822 limits assumed): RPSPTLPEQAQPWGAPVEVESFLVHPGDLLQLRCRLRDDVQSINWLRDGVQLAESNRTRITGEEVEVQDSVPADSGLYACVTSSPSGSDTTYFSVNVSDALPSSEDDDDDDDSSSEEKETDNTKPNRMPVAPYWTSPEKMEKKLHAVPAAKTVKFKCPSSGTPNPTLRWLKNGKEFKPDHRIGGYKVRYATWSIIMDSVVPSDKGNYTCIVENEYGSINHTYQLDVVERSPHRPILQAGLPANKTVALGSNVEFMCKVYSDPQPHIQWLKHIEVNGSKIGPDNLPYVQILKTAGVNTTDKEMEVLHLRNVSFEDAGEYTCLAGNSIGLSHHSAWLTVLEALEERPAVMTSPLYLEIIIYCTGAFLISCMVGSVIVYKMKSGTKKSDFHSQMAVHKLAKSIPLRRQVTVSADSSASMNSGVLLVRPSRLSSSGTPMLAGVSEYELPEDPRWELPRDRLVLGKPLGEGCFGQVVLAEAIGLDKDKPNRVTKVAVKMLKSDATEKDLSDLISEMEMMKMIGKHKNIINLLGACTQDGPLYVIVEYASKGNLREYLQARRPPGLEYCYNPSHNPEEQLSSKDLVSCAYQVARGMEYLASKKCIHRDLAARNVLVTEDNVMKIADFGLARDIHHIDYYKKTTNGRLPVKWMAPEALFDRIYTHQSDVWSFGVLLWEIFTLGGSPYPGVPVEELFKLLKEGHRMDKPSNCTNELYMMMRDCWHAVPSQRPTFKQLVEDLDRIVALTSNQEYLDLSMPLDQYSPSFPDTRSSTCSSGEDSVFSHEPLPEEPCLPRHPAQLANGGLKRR

As usually defined, the inhibition is the drop in the measured response relative to a control, in per cent. `COC(=O)Nc1nc2cc(Oc3cccc(NC(=O)Nc4cc(C(F)(F)F)ccc4F)c3)ccc2[nH]1`: the inhibition in [1] was 8.15%; in test [2] it was 2.88%; in [3], 0.33%; in test [4], 0.65%; in test [5] it was 2.71%; in [6] it was -1.15%. Further, the inhibition was -2.43% in [7]; 3.99% in test [8]; 6.3% in test [9]; 0.75% in [10]; 1.61% in test [11]; -0.51% in [12]. Besides, the inhibition in [13] is 0.56%; in test [14] it was -2.84%; in [15], 0%; in test [16] it was -1.71%; in [17], 2.62%; in test [18] it was 0.57%. Further, the inhibition was 1.54% in [19] and -1.4% in test [20].
With `Cc1ccc(NC(=O)c2ccnc(N3CCCC3)c2)cc1-c1ccc(C(=O)NCC2CC2)cc1`, the inhibition was 6.65% in [1]; 1.72% in [2]; -1.41% in test [3]; -3.04% in test [4]; -2.95% in [5]; 2.34% in test [6]. In addition, the inhibition in test [7] was -3.44%; in [8], 6.37%; in test [9], 5.79%; in [10], 0.77%; in [11], 1.67%; in test [12] it was 5.28%. For the same molecule, the inhibition in [13] is 5.19%; in [14], -1.44%; in test [15] it was 2.19%; in test [16], 1.81%; in test [17], 7.09%; in test [18], 6.97%. Moreover, the inhibition was 4.11% in [19] and -8.29% in test [20].
Turning to `COc1ccc(-c2nn3ncccc3c2-c2ccnc(Nc3ccc(Cl)c(C(F)(F)F)c3)n2)cc1`, the inhibition in [1] was 10%; in test [2] it was 3.56%; in test [3] it was 4.88%; in test [4], 3.3%; in test [5], -0.34%; in test [6], 3.66%. Also, the inhibition is 7.66% in test [7]; 16% in test [8]; 51.5% in test [9]; 1.3% in [10]; 3.06% in [11]; 0.66% in test [12]. The inhibition was 1.82% in test [13]; 1.96% in [14]; -2.37% in test [15]; 1.72% in test [16]; 2.97% in [17]; 2.57% in test [18]. For the same molecule, the inhibition in [19] came to 4.12%; in test [20], 0.28%.
Take `COc1cc2c(cc1Nc1nc(N3CCc4ccccc43)c3cc[nH]c3n1)N(C(=O)CN(C)C)CC2`: the inhibition in [1] stood at 9.31%; in test [2] it was 2.82%; in test [3] it was 0.49%; in test [4] it was 1%; in test [5], 0.73%; in test [6] it was 1.22%. The inhibition in test [7] was -0.36%; in test [8], 6.72%; in test [9] it was 6.14%; in [10], 66.2%; in test [11], 85.2%; in test [12], 39.9%. Further, the inhibition is 62.3% in test [13]; 2.98% in test [14]; -1.36% in [15]; 0.56% in test [16]; 6.55% in test [17]; 3.52% in test [18]. Further, the inhibition is 0.84% in [19] and -1.03% in test [20].
On to `COc1ccc2cc(-c3c(-c4ccncc4)nc(-c4ccc([S+](C)[O-])cc4)n3C)ccc2c1` (stereo not given), for which the inhibition amounted to 6.51% in [1]; 5.38% in [2]; 4.12% in [3]; 2.71% in test [4]; 6.99% in test [5]; 2.07% in [6]. Further, the inhibition in test [7] was -0.38%; in [8], 12.1%; in test [9] it was 23.1%; in test [10] it was 1.4%; in [11], 3.19%; in test [12] it was 2.73%. In addition, the inhibition in [13] was found to be 3%; in [14], 0.66%; in test [15], 17%; in test [16], 3.38%; in [17], 5.85%; in test [18], 4.62%. Further, the inhibition was determined as 5.2% in [19] and 0.03% in test [20].
For the molecule `CCc1cccc(NC(=O)Nc2ccc(Oc3ccc4nc(NC(=O)OC)[nH]c4c3)cc2)c1`, the inhibition turned out to be 63% in test [1]; 6.29% in test [2]; 3.66% in [3]; 15.7% in [4]; 27.5% in test [5]; 0.27% in test [6]. The inhibition in [7] was found to be 7%; in test [8], 9.67%; in test [9], 15.3%; in test [10], 3.85%; in test [11] it was 1.84%; in test [12], 0.9%. Moreover, the inhibition in test [13] is 0.62%; in test [14], -3.46%; in [15], 3.26%; in test [16], 3.25%; in test [17], 8.89%; in [18], 3.09%. For the same molecule, the inhibition in test [19] worked out at 6.95%; in test [20] it was 4.21%.
`COc1cc(C)c(NC(=O)CN(C)C)cc1Nc1nc(Nc2cccc(F)c2C(N)=O)c2cc[nH]c2n1`: the inhibition in test [1] stood at 8.75%; in test [2] it was 4.52%; in [3] it was 0.2%; in test [4] it was 2.62%; in [5], 1.31%; in [6], 0.48%. For the same molecule, the inhibition in [7] was -0.4%; in test [8] it was 10.4%; in test [9], 32.1%; in test [10], 81.8%; in test [11], 86.8%; in test [12], 76.1%. The inhibition is 89% in [13]; 0.49% in test [14]; 1.43% in [15]; 0.12% in test [16]; 4.39% in test [17]; 2.37% in [18]. The inhibition was 1.03% in [19] and -1.04% in [20].
